Source: PubChem BioAssay
M1 ag parental – M1 agonist counterscreen hit in parental CHO-K1 cells; Fluo-8 calcium fluorescence; scaled to maximal ATP response, vehicle zero; activation, % at 3 µM; actives 0.48% (n = 360,000); AID 602248; in the data active = activation above about 15%;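 note: untransfected CHO-K1 host cells lacking M1 receptor as counterscreen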
CHRM1 antagonist – human CHRM1 antagonism | CHO-K1 hM1, Fluo-8 calcium fluorescence, ACh EC80 antagonist | inhibition, % at 3 µM | actives 1.3% (n = 360,000);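 active = percent inhibition above its own plate's cutoff, namely the mean of that plate's compound wells plus 3 SD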;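 note: peak over basal fluorescence ratio during 140 s after agonist addition; 0% = ACh EC80 plus DMSO and 100% = DMSO alone without agonist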
Target sequence (P11229 whole entry, looked up): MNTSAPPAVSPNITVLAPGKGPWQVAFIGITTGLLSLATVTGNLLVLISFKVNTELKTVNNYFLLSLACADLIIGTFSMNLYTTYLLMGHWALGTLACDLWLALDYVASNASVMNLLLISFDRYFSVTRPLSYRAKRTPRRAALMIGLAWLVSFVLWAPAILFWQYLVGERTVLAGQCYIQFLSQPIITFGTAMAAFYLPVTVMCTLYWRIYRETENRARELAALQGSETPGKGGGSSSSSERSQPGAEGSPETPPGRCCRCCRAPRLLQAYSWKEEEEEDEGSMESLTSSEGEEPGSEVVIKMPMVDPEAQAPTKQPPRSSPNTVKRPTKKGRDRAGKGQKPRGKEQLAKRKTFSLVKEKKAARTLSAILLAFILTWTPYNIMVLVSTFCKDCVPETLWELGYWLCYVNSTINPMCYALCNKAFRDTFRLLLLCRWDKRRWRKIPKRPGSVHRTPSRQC
M1 ag – human M1 muscarinic receptor agonism. CHO-K1 hM1, Fluo-8 calcium fluorescence, agonist mode; 0% DMSO, 100% acetylcholine EC100. activation, % at 3 µM. actives 0.33% (n = 360,000). AID 588814;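 active = activation above the run's mean compound activation plus 3 SD, cut at about 16% in these data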;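 note: peak over basal fluorescence ratio within a 140 s kinetic read after compound addition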
CHO-K1 Ca PAM – M1 PAM counterscreen hit in parental CHO-K1 cells; ATP EC20, Fluo-8 calcium fluorescence; 0% at ATP EC20, 100% at ATP max; activation, % at 3 µM; actives 0.02% (n = 360,000);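 active = activation above the run cutoff, the mean activation of all test compounds plus 3 SD, cut at about 40% in these data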;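 note: peak over basal fluorescence ratio in a 140 s read after ATP addition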
M1 PAM – positive allosteric modulators of human M1 muscarinic receptor | actives 0.088% (n = 360,000) | CHO-K1 hM1, Fluo-8 calcium fluorescence, ACh EC20; 0% = ACh EC20, 100% = maximal ACh | activation, % at 3 µM; in the data active = activation above about 19%, passing the limit was not always enough
CHO-K1 Ca antag – counter-screen for M1 antagonists: effect in parental CHO-K1 cells | AID 602250 | actives 0.6% (n = 360,000) | ATP-induced calcium, Fluo-8 fluorescence | inhibition, % at 3 µM;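 active = inhibition above a per-plate cutoff, the plate's mean sample inhibition plus 3 SD, cut at about 24% in these data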;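 note: 0% = DMSO plus EC80 ATP and 100% = DMSO alone without ATP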
Starred values were filed as active, the others as inactive. An excerpt weighted towards active compounds, which were near 2.4% of everything screened.

SMILES	M1 ag parental	CHRM1 antagonist	M1 ag	CHO-K1 Ca PAM	M1 PAM	CHO-K1 Ca antag
CCN(Cc1ccccc1)C(=O)CN1C(=O)NC(CC)(c2ccc(F)cc2)C1=O (stereo not drawn)	4	-10	0	17	12	-14
CC(=O)c1cccc(NC(=O)C(C)OC(=O)c2ccc3ncsc3c2)c1 (stereo not drawn)	1	4	-1	5	4	-11
O=S1(=O)CCN(C(CCO)c2cccc(C(F)(F)F)c2)CC1 (stereo not drawn)	2	-7	-5	25	9	-10
CCCCCCOC1(c2ccccc2)OC(=O)c2ccccc21 (stereo not drawn)	-1	-7	-6	16	-1	-3
CC(NC(=O)C1CCCN(C(=O)c2ccc(Cl)cc2)C1)c1cccc(C(F)(F)F)c1 (stereo not drawn)	-1	-6	-1	-10	7	-13
CCCCN(C(=O)CSc1nnc(-c2ccc(OC)cc2)n1C(C)C)c1c(N)n(Cc2ccccc2)c(=O)[nH]c1=O	-1	-15	-9	9	14	-4
CC(=O)c1ccc(N2CCN(C3CCC(C(C)(C)C)CC3)CC2)cc1 (stereo not drawn)	0	39*	-11	-24	-22	6
CN(C)CCCN(C(=O)c1cccs1)c1nc(-c2ccccc2)cs1	2	41*	19*	12	-12	-11
C[C@@H]1CN([C@H](C)CO)S(=O)(=O)c2ccc(-c3ccc(C(=O)N(C)C)cc3)cc2O[C@H]1CN(C)C(=O)Cc1ccccn1	1	-9	-2	16	4	-10
CCN(Cc1ccc(N(C)C)cc1)C(C)C(=O)Nc1ccc(S(=O)(=O)N2CCCC2)cc1 (stereo not drawn)	1	25	-8	12	-16	-9
C[N+](C)(C)CCCCCCC(=O)/C=N/O	0	5	36*	-8	-11	21
COc1ccc(NC(=O)Cn2nc(C(=O)O)c3ccccc3c2=O)cc1Cl	2	7	-5	-8	-5	3
CCOC(=O)N1CCN(C(=O)COC(=O)CNC(=O)c2ccc(C)cc2)CC1	2	-10	-3	-1	8	-13
O=C1CCCC2=C1C(c1ccc(Cl)cc1)N1C(=O)CCSC1=N2 (stereo not drawn)	0	14	-3	-4	-1	15
O=C(NC1CCN(Cc2ccccc2)CC1)C1COc2ccccc2O1 (stereo not drawn)	0	83*	-7	-5	-22	3
CCCCOc1ccc(C(=O)N2CCCC2C(=O)O)cc1 (stereo not drawn)	0	-4	-3	4	3	-4
CC1CCCC(C)N1C(=O)c1ccc(S(=O)(=O)NCc2ccco2)cc1 (stereo not drawn)	19*	-2	0	19	2	-6
Cc1cccc(NC(=O)COC(=O)c2nn(-c3ccccc3C(F)(F)F)cc2O)c1C	10	14	1	-3	-10	18
CSc1nc(Oc2cccc(C(F)(F)F)c2)cc(C(F)(F)F)n1	0	-11	-1	12	9	-2
COc1ccccc1C(=O)NC(=O)COC(=O)c1cc[n+]([O-])cc1	1	1	2	-5	3	-1
COc1ccc(C(=O)NCC2CCCCC2)cc1S(=O)(=O)N1CCOCC1	1	-6	-1	14	2	-8
NC(=O)c1ccccc1OCC(=O)Nc1ccc2c(c1)OCCO2	0	-15	-4	-21	7	19
CNc1nc2cc([N+](=O)[O-])c([N+](=O)[O-])cc2nc1NC	18*	30*	2	-8	-11	39*
CCN(c1ccccc1)S(=O)(=O)c1ccc(C(=O)NCC(c2ccccc2OC)N2CCCC2)cc1 (stereo not drawn)	3	9	-7	9	-10	-8
O=C(c1cc(=O)[nH]c2ccccc12)N1CCN(S(=O)(=O)c2ccc3ccccc3c2)CC1	3	21	-1	-5	-4	26*
SMILES	M1 ag parental	CHRM1 antagonist	M1 ag	CHO-K1 Ca PAM	M1 PAM	CHO-K1 Ca antag
Cc1sc2ncnc(N3CCC(C(=O)N(C)CC(=O)Nc4ccccc4Br)CC3)c2c1C	10	35*	0	4	-10	0
CC(=O)N(c1ccccc1)C1CCCC1	0	-7	-10	27	2	-12
CN1CCN(C(=S)c2ccc(-c3cc(Cl)ccc3Cl)o2)CC1	2	-7	-3	20	2	-11
Cc1cccc(C(=O)NCC(=O)N2CCN(c3ccc(Cl)cc3)CC2)c1	16*	3	0	12	1	-13
O=C(OCC(=O)N(C1CCCCC1)C1CCCCC1)c1ccc(Cl)nc1	0	-22	0	17	24*	-10
COC(=O)Cn1cc(S(=O)(=O)NCc2ccc(C)cc2)c2cc([N+](=O)[O-])ccc21	1	-10	-4	5	12	1
Cc1ccc(C(C(=O)NC2CCCC2)N(Cc2ccc3c(c2)OCO3)C(=O)c2snc(C(N)=O)c2N)cc1 (stereo not drawn)	1	24*	-5	-5	-18	3
COCC1CCCN(Cc2nc(Cc3ccccc3)no2)C1 (stereo not drawn)	0	12	-1	0	11	-3
O=C(Nc1ccccc1F)C1CCN(S(=O)(=O)c2cccnc2)CC1	0	-2	1	-1	16	0
CCN=C(Nc1cccc(F)c1)SC1CC(=O)N(c2ccc(OC)cc2)C1=O (stereo not drawn)	8	21	-4	2	-16	-2
Cc1cc(C)c(-c2csc(NC(=O)c3cc([N+](=O)[O-])ccc3N3CCOCC3)n2)c(C)c1	0	59*	-10	18	-30	-2
CC[C@@H](NS(=O)(=O)c1ccc(C)cc1)C(=O)Oc1ccc2c3c(c(=O)oc2c1)CCC3	12	-1	-6	-5	-10	3
Cc1ccc(Nc2nc(N)nc(N)c2N=O)cc1C	0	-5	13	10	4	-2
C#CCOCCOCCOCCNc1nc(N2CCN(C(=O)CCCCCCCCCCNC(=O)[C@@H](CCC(=O)O)n3cc(CCCCCN)nn3)CC2)nc(N2CCN(C(=O)CCCCCCCCCCNC(=O)[C@H](CCCCN)n3cc(C[C@@H](C)CC)nn3)CC2)n1	3	10	20*	5	-16	-12
CC(=O)N1CCN(CC(=O)Nc2cccc(S(=O)(=O)N3CCCCCC3)c2)CC1	0	0	-2	-14	9	27*
CSc1ccccc1OCc1cc(C(=O)N2CCCC(C)C2)no1 (stereo not drawn)	0	1	-5	18	4	-5
C[C@@]12C(=O)Nc3ccc(F)cc3C(=O)N1[C@H]1c3ccccc3OC[C@@H]1[C@@H]2c1ccccc1	1	89*	-7	12	-37	-7
Cc1onc(-c2c(F)cccc2Cl)c1C(=O)N1CCc2ccccc2C1	0	27	-6	20	-6	-7
Nc1c([N+](=O)[O-])c(=O)sc2ccccc12	15*	-5	-5	10	10	-1
